Growth data for 24 compounds are collected here from PubChem BioAssay (NCI).

Assay in all cases: NCI-60 one-dose screen, 48 h (100 = growth as untreated, 0 = no growth, -100 = all killed)
Holding throughout (details): 10 µM unless noted

Assay [1] relates to SR leukemia.
In assay [2] the test system is RPMI-8226 leukemia.
The test system of assay [3] is OVCAR-8 ovarian.
The subject of assay [4] is OVCAR-5 ovarian.
In assay [5] the test system is OVCAR-4 ovarian.
The test system of assay [6] is SK-OV-3 ovarian.
Assay [7] concerns IGROV1 ovarian.
Assay [8] deals with OVCAR-3 ovarian.
Assay [9] relates to HS 578T breast.
The subject of assay [10] is NCI/ADR-RES ovarian.

Compounds without any hit were thinned out: in the full panel of roughly 83,000, 20% have a hit.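 Treatment: one concentration, 48 hours, 96-well format. Scoring: percent growth, with anything below 10 considered active.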 Values without a mark were called inactive. Calls of active or inactive are those of the source.

As for `O=C(/C=C/c1ccccc1)c1cccc(O)c1`, the growth was 67.5% in assay [1]; -17.9% (active) in assay [2]; 92.3% in assay [3]; 101% in [4]; 105% in assay [5]; 107% in [6]. Further, the growth in assay [7] is 97.8%; in assay [8], 106%; in [9], 114%; in [10], 107%.
For `O=c1[nH][nH]c(-c2ccc(F)cc2)c1-c1nc2ccccc2s1`, the growth was 103% in [1]; 97.4% in assay [2]; 100% in assay [3]; 95.9% in [4]; 106% in assay [5]; 88.6% in assay [6]. Besides, the growth in [7] is 86.8%; in assay [8], 108%; in [9] it was 96.9%; in assay [10], 86.8%.
Turning to `O=C(CSc1cc[n+](CCCCO)c2ccccc12)n1ccc2ccccc21`, the growth in [1] is 90.3%; in [2], 103%; in assay [3] it was 95.5%; in [4] it was 102%; in [5], 105%; in [6], 91%. Moreover, the growth was 20.2% in [7], 104% in assay [8], 106% in assay [9] and 105% in [10].
As for `CCOP(=O)(OCC)OC[C@]12CC[C@@H](C)[C@H](C)C1C1=CC[C@@H]3[C@@]4(C)CCCNC(C)(C)[C@@H]4CC[C@@]3(C)[C@]1(C)CC2` (stereo not given in full), the growth in assay [1] is -57.7% (active); in assay [2], -48.9% (active); in assay [3], 61.2%; in assay [4] it was 70%; in [5], 34.4%; in assay [6], 72.7%. The growth is 0.926% (active) in assay [7], 38.4% in assay [8], 47.8% in [9] and 20.6% in [10].
As to `CCOP(=O)(OCC)OC[C@]12CCC(C)(C)CC1C1=CC[C@@H]3[C@@]4(C)CCCNC(C)(C)[C@@H]4CC[C@@]3(C)[C@]1(C)CC2` (stereo not given in full), the growth in assay [1] was -24.1% (active); in [2], -1.77% (active); in [3], 90.2%; in assay [4] it was 102%; in assay [5], 80.9%; in assay [6] it was 112%. The growth was 44.5% in assay [7], 97.1% in [8], 88.7% in [9] and 73.7% in assay [10].
On to `Cn1c(SCC(=O)c2ccc(F)cc2)nc2ccccc2c1=O`, for which the growth in assay [1] was 93%; in [2] it was 76.5%; in assay [3] it was 94.5%; in assay [4], 105%; in assay [5], 79.1%; in assay [6] it was 95.7%. The growth in assay [7] is 88.7%; in [8], 104%; in assay [9] it was 101%; in [10], 93.6%.
`C=CCSC1=NC2C(N(CC)C(=O)N2CC)N1/N=C/C=C/c1ccccc1OC` (stereo not given): the growth is 16.9% in [1]; 53.7% in assay [2]; 83.5% in assay [3]; 105% in assay [4]; 79.9% in assay [5]; 99.8% in assay [6]. In addition, the growth was 69% in assay [7], 54.6% in assay [8], 82.4% in assay [9] and 53.3% in assay [10].
Regarding `COc1cc(C(C)=C(c2ccc(OCCN(C)C)cc2)c2ccc(OCCN(C)C)cc2)ccc1F`, the growth in assay [1] was 99.2%; in assay [2], 107%; in assay [3], 104%; in assay [4] it was 103%; in assay [5], 108%; in assay [6] it was 102%. Moreover, the growth in assay [7] was 105%; in assay [8], 109%; in assay [9], 101%; in assay [10], 105%.
In the case of `C#CCOc1ccccc1C(OC(=O)c1ccccc1)C(=O)NC(C)(C)C(C)(C)C` (stereo not given), the growth in [1] is 64.7%; in assay [2], 74%; in assay [3], 89.3%; in [4], 102%; in assay [5] it was 85.9%; in assay [6], 95.8%. In addition, the growth was 68.9% in [7], 99.9% in [8], 91.1% in assay [9] and 87% in [10].
As to `CC1(C)C=Cc2cc(/C(N)=N/C(N)=N/c3nc4ccccc4s3)ccc2O1`, the growth was 6.81% (active) in [1]; 80.2% in assay [2]; 76.5% in assay [3]; 95.9% in assay [4]; 82.7% in assay [5]; 124% in assay [6]. The growth in assay [7] is 52.5%; in assay [8] it was 103%; in [9] it was 101%; in assay [10], 81.7%.
For `C#CCN(C)CCCOc1ccc(NCc2ccc(/C=C/C(=O)NO)cc2)cc1Cl`, the growth is 9.72% (active) in [1]; 8.55% (active) in assay [2]; 11.9% in assay [3]; 6.62% (active) in assay [4]; 22.4% in [5]; -11.3% (active) in assay [6]. The growth in [7] is -35.7% (active); in [8], 11%; in assay [9] it was 10.7%; in assay [10], -8.39% (active).
For `CCCC/C(=C\c1ccc(O)c(O)c1)C(=O)NC(Cc1ccccc1)C(=O)C(=O)NCCc1ccc(OC)cc1` (stereo not given), the growth was 105% in [1]; 89.7% in assay [2]; 97.2% in assay [3]; 99.3% in assay [4]; 92.7% in assay [5]; 105% in assay [6]. The growth in assay [7] was 96.8%; in assay [8] it was 93.7%; in assay [9], 91.8%; in assay [10], 101%.
For the compound `Cc1ccc2c(n1)C(=O)C(Cl)=C(Nc1cc(C(F)(F)F)cc(C(F)(F)F)c1)C2=O`, the growth in assay [1] is 7.46% (active); in [2] it was 6.65% (active); in [3] it was 87.8%; in [4], 109%; in assay [5], -84.8% (active); in assay [6] it was 110%. For the same compound, the growth was 27.8% in assay [7], 37.3% in assay [8], 92.8% in [9] and 99.7% in assay [10].
`NS(=O)(=O)c1nnc(/N=C/c2c(O)[nH]c3ccccc23)s1`: the growth was 98.3% in assay [1]; 109% in [2]; 99.9% in assay [3]; 121% in [4]; 98.5% in assay [5]; 99.5% in assay [6]. Moreover, the growth in [7] was 76.5%; in [8], 107%; in [9], 102%; in assay [10], 107%.
`CC(C)NC(=O)c1cc(-c2ccc(NC(=O)Nc3ccc(F)c(C(F)(F)F)c3)cc2)nc2cccnc12`: the growth was 81.6% in assay [1]; 89.8% in assay [2]; 79.5% in [3]; 113% in assay [4]; 92.3% in [5]; 105% in assay [6]. In addition, the growth in [7] is 110%; in assay [8], 109%; in assay [9], 87.6%; in assay [10], 98.2%.
As for `Cn1ncc2ncc(-c3ccc4ncc(C#N)c(N5CCc6cc(F)c(Cl)cc65)c4c3)cc21`, the growth in [1] was 22.3%; in [2], 35.8%; in [3] it was 38.8%; in assay [4] it was 47%; in assay [5], 26.1%; in [6], 15%. The growth in assay [7] is -9.7% (active); in assay [8], 29.8%; in assay [9] it was -1.2% (active); in [10], 39.3%.
With `Cc1ccc(-c2csc(N/N=C/c3cccs3)n2)cc1`, the growth in assay [1] was 56.1%; in assay [2] it was 86.5%; in [3], 93.6%; in assay [4], 122%; in assay [5] it was 59.6%; in assay [6], 101%. For the same compound, the growth is 86.3% in assay [7], 104% in [8], 105% in assay [9] and 92.7% in assay [10].
On to `CC(=O)Nc1nc(C)c(-c2csc(Nc3ccccc3)n2)s1`, for which the growth in assay [1] was 8.83% (active); in assay [2], 27.4%; in assay [3] it was 52.3%; in assay [4], 41.9%; in [5], 54.7%; in [6], 15.3%. Also, the growth in assay [7] was -9.74% (active); in [8] it was 37.1%; in [9], -4.87% (active); in assay [10] it was 35.9%.
As for `COC(=O)c1cccc(NC2=C(Cl)C(=O)c3nc(C)ccc3C2=O)c1`, the growth in [1] is 18.7%; in assay [2], 3.31% (active); in assay [3], 77.4%; in [4] it was 99.8%; in assay [5], -97.6% (active); in [6], 87.6%. Moreover, the growth in assay [7] was -58.1% (active); in [8], 4.2% (active); in assay [9], 102%; in assay [10], 89.7%.
For `CCOC(=O)c1c(NCC(=O)Nc2cccc([N+](=O)[O-])c2)sc(C(C)=O)c1C`, the growth is 0.317% (active) in assay [1]; -14.1% (active) in assay [2]; -8.65% (active) in [3]; 1.07% (active) in assay [4]; 4.88% (active) in assay [5]; -13.4% (active) in assay [6]. Besides, the growth in assay [7] is 22%; in assay [8] it was -37.2% (active); in [9], -23.9% (active); in assay [10], -28.3% (active).
As to `COc1ccc2c(c1)c(-c1nnc(N)nc1-c1c[nH]c3ccc(F)cc13)cn2C`, the growth in assay [1] is 12.5%; in assay [2] it was 28.2%; in assay [3], 59.5%; in assay [4] it was 84.2%; in assay [5] it was 86.3%; in assay [6], 80.7%. The growth is 45.7% in assay [7], 3.98% (active) in [8], 49.8% in assay [9] and 75.2% in assay [10].
Regarding `O=S(=O)(NCCCNc1nccc(-c2[nH]c(-c3ccccc3)nc2-c2ccc(F)c(O)c2)n1)c1ccc(C(F)(F)F)cc1`, the growth in assay [1] was 1.01% (active); in assay [2], 16.2%; in assay [3] it was 69.7%; in assay [4], 136%; in assay [5] it was 67.8%; in [6], 78.4%. For the same compound, the growth was 63.1% in [7], 33.6% in assay [8], 48.9% in assay [9] and 89% in assay [10].
Regarding `O=C(CSc1nnc(-c2ccc(Cl)cc2)n1-c1ccccc1)Nc1ccc(Cl)cc1`, the growth was 18.6% in assay [1]; 31% in [2]; 31% in assay [3]; 37.3% in [4]; -55.8% (active) in [5]; 75% in [6]. In addition, the growth in assay [7] was 23.3%; in assay [8], 57.5%; in assay [9], 38.4%; in assay [10], 34.7%.
For the compound `COc1ccc(C(C)=C(c2ccc(OCCN(C)C)cc2)c2ccc(OCCN(C)C)cc2)cc1`, the growth in assay [1] was -46.5% (active); in assay [2], -48.5% (active); in assay [3] it was -2.55% (active); in [4], -5.23% (active); in assay [5], -35.4% (active); in assay [6] it was -5.19% (active). In addition, the growth in assay [7] was -24.6% (active); in assay [8] it was -46.2% (active); in [9], -46.7% (active); in assay [10] it was 0.85% (active).
